GLD-1 TGE inh: GLD-1-TGE RNA interaction inhibition (C. elegans); purified GLD-1 + fluorescein TGE RNA, fluorescence polarization; inhibition, % at 5.96 µM; actives 0.44% (n = 320,000);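 active = percent inhibition above a per-plate cutoff, the plate mean of test compounds plus 3 SD, cut at about 30% in these data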;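 note: 0% = DMSO wells with GLD-1 and probe and 100% = wells lacking GLD-1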
BCLXL inh: inhibitors of human Bcl-xL | Q07817 | GST-Bcl-xL / FITC-Bim BH3 peptide fluorescence polarization | inhibition, % at 10.9 µM | actives 0.7% (n = 320,000) | AID 2129;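 active = inhibition above the mean of all tested compounds plus 3 SD, cutoff set per campaign, cut at about 30% in these data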;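 note: 0% = DMSO wells and 100% = unlabeled Bim-BH3 peptide competitor; inhibitors lower millipolarization by displacing the labeled peptide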
Target sequence (Q07817 whole entry, looked up): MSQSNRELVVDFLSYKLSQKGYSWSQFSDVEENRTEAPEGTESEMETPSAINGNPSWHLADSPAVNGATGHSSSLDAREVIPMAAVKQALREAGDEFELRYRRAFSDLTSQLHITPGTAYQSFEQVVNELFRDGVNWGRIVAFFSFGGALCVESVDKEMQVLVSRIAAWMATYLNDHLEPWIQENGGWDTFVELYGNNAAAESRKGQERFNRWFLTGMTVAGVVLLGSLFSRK
LANA-H2A inh: blocks KSHV LANA binding to histone H2A/H2B | Q9QR71 | cell-free LANA-H2A/H2B peptide, fluorescence polarization | inhibition, % (no concentration beside the values) | actives 0.6% (n = 320,000) | AID 2629; in the data active = inhibition mostly above about 10%, no sharp cut-off; inactive = mostly below about 6.7%
MEX-5 binding: C. elegans MEX-5 TCR-2 RNA binding activity. Q9XUB2. MEX-5/FITC-TCR2 RNA binding, fluorescence polarization; stronger effect = lower value. activity score (negative = inhibition of binding), % at 10 µM. actives 0.38% (n = 300,000);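 active = inhibition past about -25% in most replicates, and total fluorescence under double the plate's negative control median, limit read from the data; inconclusive = replicates evenly split on the limit, or fluorescence at least double controls; inactive = too little inhibition in most replicates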;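 note: 0% = DMSO and -100% = 5 µM competing unlabeled TCR2 RNA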
Target sequence (Q9XUB2 whole entry, looked up): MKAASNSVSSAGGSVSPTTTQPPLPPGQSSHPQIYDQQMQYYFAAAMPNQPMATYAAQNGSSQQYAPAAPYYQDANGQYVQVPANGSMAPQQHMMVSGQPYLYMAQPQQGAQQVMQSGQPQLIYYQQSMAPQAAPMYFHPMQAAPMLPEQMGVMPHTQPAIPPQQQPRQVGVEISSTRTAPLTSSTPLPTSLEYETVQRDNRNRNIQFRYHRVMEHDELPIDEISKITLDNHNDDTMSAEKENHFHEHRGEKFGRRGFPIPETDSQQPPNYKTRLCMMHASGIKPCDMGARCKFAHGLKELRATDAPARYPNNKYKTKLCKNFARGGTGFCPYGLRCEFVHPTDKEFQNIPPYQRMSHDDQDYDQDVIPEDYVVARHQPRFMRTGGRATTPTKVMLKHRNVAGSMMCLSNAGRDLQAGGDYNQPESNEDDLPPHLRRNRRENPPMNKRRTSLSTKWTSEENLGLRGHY
MCL1-BIM inh: disrupts human MCL1 binding to BIM-BH3 peptide; Q07820; GST-MCL1 / FITC-Bim-BH3 fluorescence polarization; inhibition, % at 10.9 µM; actives 0.68% (n = 320,000); AID 2057;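 active = inhibition above the mean inhibition of all tested compounds plus 3 SD, set per campaign, cut at about 40% in these data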;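 note: 0% = DMSO wells and 100% = unlabeled Bim-BH3 peptide control; higher means more loss of mP so more displacement of Bim peptide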
Yeast superoxide: caloric restriction mimetics inhibiting age-related superoxide in yeast | actives 0.18% (n = 330,000) | superoxide response (% of plate mean), % at 10 µM | S. cerevisiae aged cells, superoxide DHE fluorescence; stronger effect = lower value | AID 2690;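 active = superoxide response under a set limit, about three screen SD below normal, cut at about 65% in these data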;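 note: yeast aged for seven days with compound at 30 °C before DHE staining; 100% = average MFI of all compound-treated wells on the plate with controls excluded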
Bcl-xL conf: Bcl-xL (human) inhibition, MCL1 counter-screen confirmation; shares compounds with MCL1-BIM inh; GST-Bcl-xL / FITC-Bim BH3 peptide FP binding; inhibition, % at 10.9 µM; actives 54% (n = 1,700); AID 2166;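 active = inhibition above a cutoff equal to the mean inhibition of all tested compounds plus 3 SD, cut at about 30% in these data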;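 note: 0% = DMSO wells and 100% = unlabeled Bim BH3 control peptide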
MCL1 inh confirm: confirmation of human MCL1 and BIM-BH3 interaction inhibitors; actives 61% (n = 1,700); GST-MCL1 / FITC-Bim-BH3 fluorescence polarization; shares compounds with MCL1-BIM inh; inhibition, % at 10.9 µM;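 active = inhibition above the average of all tested compounds plus 3 SD, cut at about 40% in these data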;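 note: 0% = DMSO wells and 100% = unlabeled Bim-BH3 control peptide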
Active calls of the source: *; ? = inconclusive; . = no result shown; + = active, no number. An excerpt weighted towards active compounds, which were near 1.9% of everything screened.

SMILES	GLD-1 TGE inh	BCLXL inh	LANA-H2A inh	MEX-5 binding	MCL1-BIM inh	Yeast superoxide	Bcl-xL conf	MCL1 inh confirm
Nc1ccc2nc(-c3ccccc3)c(-c3ccccc3)nc2c1	73.3*	48.6*	7.2	-40.0*	59.7*	113.4	63.5*	54.5*
CNC(=O)/C(C#N)=C/c1ccc(-c2ccccc2[N+](=O)[O-])o1	-2.6	1.4	0.4	1.2	-9.3	110.5	.	.
NC(=O)c1cccnc1Oc1ccc(Cl)cc1Cl	-2.9	1.1	3.7	2.8	54.4*	93.2	5.7	-1.2
CCN1C(=O)c2cccc3c(N)ccc(c23)C1=O	+	+	2.9	?	+	102.8	+	+
C=CCOc1ccc(C2C3=C(CCCC3=O)N(CC(=O)O)C3=C2C(=O)CCC3)cc1OCC	2.5	12.3	1.9	-5.3	8.3	97.6	.	.
CC(C)NC(=O)N(C)C[C@H]1Oc2ccc(NC(=O)NC3CCCCC3)cc2C(=O)N([C@H](C)CO)C[C@@H]1C	0.5	.	6.2	.	.	119.2	.	.
C[C@H](CO)N1C[C@H](C)[C@H](CN(C)S(=O)(=O)c2ccccc2)Oc2c(NS(C)(=O)=O)cccc2C1=O	7.0	.	6.6	.	.	87.0	.	.
CC(C)C(c1nnnn1Cc1ccco1)N1CCN(C2CCCC2)CC1 (stereo unspecified)	-1.8	7.0	-0.4	1.6	6.0	93.4	.	.
CC(=O)Nc1ccc(NC(=O)C(C)OC(=O)C2CCCCC2)cc1 (stereo unspecified)	21.1	18.4	7.6	.	150.8*	90.0	1.5	8.7
COc1cccc(-n2c(SCc3cc(=O)oc4cc(O)c(O)cc34)nc3ccccc3c2=O)c1	8.7	13.4	6.0	-0.4	51.2*	79.5	20.6	63.3*
Brc1cc2c(cc1-c1nc3ccccc3s1)OCO2	4.3	-0.5	-3.1	1.1	3.3	115.2	.	.
O=C(COC(=O)c1ccc(O)cc1O)NC12CC3CC(CC(C3)C1)C2	99.8*	139.1*	.	.	157.7*	112.7	10.5	16.2
O=c1c2ccccc2[nH]c2ccc(O)cc12	108.1*	74.3*	5.7	-5.9	89.3*	97.1	97.8*	144.8*
CCCc1ccc(S(=O)(=O)N/N=C\c2ccc3c(c2)OCO3)cc1	.	.	-9.3	0.6	.	100.2	.	.
CC(C)C1Cc2c(C#N)c(N)sc(=S)c2CO1 (stereo unspecified)	65.9*	66.8*	-1.6	2.0	63.8*	100.1	22.9	16.6
CCCC1Nc2ccc(C(=O)O)cc2C2C=CCC12 (stereo unspecified)	23.3	48.9*	4.6	-48.8*	87.4*	85.9	4.0	2.7
COc1cc(NC(=O)NS(=O)(=O)c2ccc(C)cc2)cc(OC)c1	-3.6	3.2	-2.8	0.8	1.4	107.9	.	.
CCOC(=O)C1CCN(S(=O)(=O)c2c(Cl)ccc3nonc23)CC1	3.4	7.7	3.5	-1.0	5.2	113.5	.	.
O=C1C(Cl)=C(NC(=O)c2ccccc2)C(=O)C(Cl)=C1NC(=O)c1ccccc1	22.0	36.4*	0.9	-85.5*	56.5*	92.5	53.8*	57.3*
COc1ccccc1N1CCN(C(=O)c2cc(-c3ccc(C)cc3)on2)CC1	8.9	-2.7	5.3	1.3	-4.5	121.3	.	.
CCOC(=O)Cc1csc(N/N=C\c2ccc(N(C)C)cc2)n1	-7.2	5.1	-9.0	-1.8	7.7	102.7	.	.
C/C(=N/NC(=O)c1cc2ccccc2cc1O)C1C(=O)c2ccccc2C1=O	0.3	13.5	-4.5	2.0	40.9*	97.2	7.1	41.2*
Cc1ccccc1N1CCN(C2=NC(=O)/C(=C\c3cccs3)S2)CC1	4.4	7.9	-1.2	-0.7	46.0*	94.9	10.8	21.8
COc1cc(NS(=O)(=O)c2cc(C)ccc2OC)c(OC)cc1Cl	8.9	4.2	-0.2	0.2	5.9	98.6	.	.
COc1ccc(CN(C)C(=O)Cc2ccc(OC)c(S(=O)(=O)N3CCOCC3)c2)cc1	-2.0	-1.6	-1.1	-3.2	-4.1	105.0	.	.
SMILES	GLD-1 TGE inh	BCLXL inh	LANA-H2A inh	MEX-5 binding	MCL1-BIM inh	Yeast superoxide	Bcl-xL conf	MCL1 inh confirm
O=C(COC(=O)COc1ccccc1[N+](=O)[O-])NCc1ccc2c(c1)OCO2	-6.8	.	-0.1	.	.	117.6	.	.
N#CCCN(CCC#N)S(=O)(=O)c1ccc(C(=O)Nc2nnc(C3=COCCO3)o2)cc1	-9.7	-8.2	4.3	0.0	-2.6	88.3	.	.
COC(=O)[C@H](CCSC)NC(=O)Cn1cnc(C(=O)Nc2ccc(C)c(C)c2)n1	.	.	.	.	.	95.9	.	.
C=CCN1C(=O)C2(OCCO2)c2cc(C)ccc21	7.8	19.1	2.3	1.2	40.0*	83.1	4.0	1.1
CCOC(=O)C1CCN(C(=O)Nc2ccc3nc(-c4ccco4)c(-c4ccco4)nc3c2)CC1	55.5*	100.6*	11.4	-4.3	142.8*	91.6	68.2*	100.2*
O=C(O)c1cccc(-n2cccc2/C=C\[N+](=O)[O-])c1	14.2	12.6	2.7	-13.1	18.1	106.8	.	.
Cc1ccnc(Nc2nc(-c3ccc(O)c(O)c3)cs2)c1	14.9	29.1	2.8	-0.9	41.8*	95.3	36.0*	42.0*
CCCN(C(=O)CSc1ncccn1)C1CCS(=O)(=O)C1 (stereo unspecified)	0.3	.	0.3	.	.	92.1	.	.
CCSc1nnc(N2C(=O)C(O)=C(C(=O)c3ccco3)C2c2cccc(OC)c2)s1 (stereo unspecified)	79.0*	59.9*	9.3	-1.5	59.6*	107.6	65.1*	75.8*
Cc1ccc(-c2nn3c(-c4ccco4)nnc3c3ccccc23)cc1S(=O)(=O)NCC1CCCO1 (stereo unspecified)	3.5	9.9	-3.2	-8.9	5.6	123.0	.	.
Cn1nnnc1Sc1ncnc2scc(-c3cc4ccccc4o3)c12	3.9	1.0	0.8	.	-2.1	107.8	.	.
C=CCn1c(SCC(=O)Nc2ccc3c(c2)CCC3)nc2ccccc2c1=O	1.9	-1.0	4.5	-1.5	+	118.6	5.7	14.6
Cc1ccnc(Nc2nc(-c3ccc(O)cc3)cs2)c1	2.1	7.8	0.5	1.2	9.3	96.9	.	.
COc1ccc(S(=O)(=O)N2CCCCC2)cc1NC(=O)Cc1cccs1	2.6	1.2	-2.7	.	-7.4	92.5	.	.
C[C@H](NC(=O)Cc1cccc2ccccc12)C(=O)N1CCOCC1	-2.4	.	2.2	.	.	112.2	.	.
COc1cc(C2C(C#N)=C(N)OC3=C2C(=O)CC(C)(C)C3)c([N+](=O)[O-])cc1OC (stereo unspecified)	154.2*	+	3.5	-54.2*	+	112.0	63.8*	82.4*
Cc1nn(C)c(C)c1N1C(=O)c2cccc3c(N)ccc(c23)C1=O	+	+	132.9*	.	+	80.7	+	+
C[C@H](NC(=O)c1ccco1)C(=O)NNC(=O)c1ccc(F)cc1	1.4	.	-6.1	.	.	93.0	.	.
O=c1oc2c(CN3CCOCC3)c(O)ccc2c2c1CCC2	-6.2	4.0	-3.6	.	10.0	110.5	.	.

Screening data deposited in PubChem BioAssay by several laboratories.
